The values that follow come from PubChem BioAssay (Tox21).

Structures are written as SMILES. Unmarked numbers belong to inactive results. Records with an inconclusive call do not appear. The source made the active and inactive calls. Calls come from the whole dose curve; as a rule, active = well fitted curve in the direction sought with a large enough effect in the repeat runs; inconclusive = weak or mixed curves; inactive = no such curve, though single readings can be large; an effect the other way counts as inactive or inconclusive.
% is set by controls: 0 for no effect and ±100 for the full control effect.

Test system in one assay: not listed separately
The experiment in a line: Caspase-3/7 induction in CHO-K1 cells by small molecules, qHTS cell viability counter screen (AID 1346979). Note: nearly all actives have a fitted effect of over 35% in size. The note with it: CellTiter-Fluor fluorescence, 17 h; series mostly up to 92.4 µM; activity change, negative = cytotoxicity: at the top concentration. In a few lines: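 Wild-type CHO-K1 cells were seeded at 1,500 per well, rested 5hr at 37 C, then exposed to compounds in DMSO. After 16hr, CellTiter-Fluor reagent was added and fluorescence read 1hr later as the viability measure.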
With `CC1=NNC(=O)N(/N=C/c2cccnc2)C1`, the “activity change, negative = cytotoxicity” value is 5.84%.
In the case of `OCCSCSCCO`, the “activity change, negative = cytotoxicity” value is 0.565%.
Take `O=NN1CCN(N=O)CC1`: the “activity change, negative = cytotoxicity” value is 3.04%.
Regarding `CNC(=O)O/N=C(\C)SC`, the “activity change, negative = cytotoxicity” value is 7.83%.
Same read-out and setting: to `O=C(O)c1ccc2[nH]cc(CCCCN3CC=C(c4ccccc4)CC3)c2c1` belongs -9.09% [at 42.5 µM]; to `CCC1(c2ccccc2)C(=O)NC(=O)NC1=O`, -3.13%.
In the case of `N#CCNCC#N`, the “activity change, negative = cytotoxicity” value was 3.07%.
Turning to `ClCCOCOCCCl`, the “activity change, negative = cytotoxicity” value is 0.538%.

Test system in the next assay: not listed separately
The assay is described as follows: Caspase-3/7 induction in CHO-K1 cells by small molecules, qHTS assay (AID 1346980). Note: nearly all actives have a fitted effect of over 15% in size. The note with it: CHO-K1 caspase-3/7 induction, Caspase-Glo luminescence, 17 h; series mostly up to 92.4 µM; caspase-3/7 activation: at the top concentration. Summed up:
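Wild-type CHO-K1 cells exposed to compounds for 17hr at 37 C, 5% CO2. Caspase-3/7 activity then measured by Caspase-Glo 3/7 luminescence after 30min at room temperature.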
(Quantitative high-throughput screening tests each substance at several concentrations.)
Consider `CCOP(=S)(OCC)SCSc1ccc(Cl)cc1`, for which the “caspase-3/7 activation” value is -1.05%.
The same measure, in the same setting: to `CCOC(=O)N(C)C(=O)CSP(=S)(OCC)OCC` belongs -0.94%; to `CCOP(=S)(Oc1cnc(C(C)(C)C)nc1)OC(C)C` (stereo unspecified), 2.33%.
On the same count and under the same terms, to `CCCCN(CCCCO)N=O` belongs 1.63%; to `CCC(Cl)[N+](=O)[O-]` (stereo unspecified), 0.413%; to `CCCSC(=O)Cl`, 0.153%.
In the case of `CCN(CC)C(C)C(=O)c1ccccc1` (stereo unspecified), the “caspase-3/7 activation” value was -0.221% [at 42.5 µM].
Still for that read-out and setting: to `ClCC(Cl)Cl` belongs 0.322%; to `CC(=O)C(Cl)Cl`, -0.18%.
Take `CC1=C(C(=O)O)N2C(=O)[C@@H](N)[C@H]2SC1`: the caspase-3/7 activation is 0.154% [at 19 µM].
Take `CCOc1nc(C(Cl)(Cl)Cl)ns1`: the “caspase-3/7 activation” value is -0.434%.
The same measure, in the same setting: to `CNC(=O)Oc1cccc(C(C)C)c1` belongs -0.522%.
As to `CC(C=O)Cc1ccc2c(c1)OCO2` (stereo unspecified), the “caspase-3/7 activation” value was -0.527%.
Same read-out and setting: to `CCCCOP(=O)(O)OCCCC` belongs -0.61%.
Same read-out and setting: to `O=[N+]([O-])c1cc(Cl)c(Cl)c(Cl)c1` belongs -0.1%.
On the same count and under the same terms, to `O=C1c2ccccc2C(=O)c2ccccc21` belongs 2.01% [at 19 µM]; to `CNC(=O)Oc1c(C(C)(C)C)cc(C)cc1C(C)(C)C`, 0.0632%; to `N#CCBr`, -0.648%.
Turning to `CCSC(=O)N(CC)C1CCCCC1`, the “caspase-3/7 activation” value is 0.717%.
Still for that read-out and setting: to `c1cc2c(c(N3CCNCC3)c1)OCCO2` belongs -0.506% [at 42.5 µM]; to `OC(Cn1cncn1)(c1ccc(F)cc1)c1ccccc1F` (stereo unspecified), 0.689%.
Same read-out and setting: to `CC1=NNC(=O)N(/N=C/c2cccnc2)C1` belongs -1.21%; to `OCCSCSCCO`, -0.54%.
The same measure, in the same setting: to `O=NN1CCN(N=O)CC1` belongs 1.71%; to `O=C(O)c1ccc2[nH]cc(CCCCN3CC=C(c4ccccc4)CC3)c2c1`, -0.797% [at 42.5 µM]; to `CCC1(c2ccccc2)C(=O)NC(=O)NC1=O`, -0.658%.
`N#CCNCC#N`: the “caspase-3/7 activation” value is 1.86%.
For the molecule `ClCCOCOCCCl`, the “caspase-3/7 activation” value was -1.04%.
The same measure, in the same setting: to `CN(C)CCc1ccc(O)cc1` belongs -0.686% [at 42.5 µM].

Test system in a further assay: not listed separately
The assay is described as follows: Caspase-3/7 induction in HepG2 cells by small molecules, qHTS cell viability counter screen (AID 1346981). Note: nearly all actives have a fitted effect of over 30% in size. The note with it: CellTiter-Fluor fluorescence, 17 h; series mostly up to 92.4 µM; activity change, negative = cytotoxicity: at the top concentration. In a few lines: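 After a 5-hr attachment period at 37 C and 5% CO2, wild-type HepG2 cells received compounds in DMSO. Sixteen hours later CellTiter-Fluor was dispensed and the fluorescent signal quantified after a further hour.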
As for `CCOP(=S)(OCC)SCSc1ccc(Cl)cc1`, the “activity change, negative = cytotoxicity” value was 5.36%.
On the same count and under the same terms, to `CCOC(=O)N(C)C(=O)CSP(=S)(OCC)OCC` belongs 0.694%.
Still for that read-out and setting: to `CCOP(=S)(Oc1cnc(C(C)(C)C)nc1)OC(C)C` (stereo unspecified) belongs -2.08%.
For `CCCCN(CCCCO)N=O`, the “activity change, negative = cytotoxicity” value was -0.929%.
Still for that read-out and setting: to `CCCSC(=O)Cl` belongs 0.857%; to `CCN(CC)C(C)C(=O)c1ccccc1` (stereo unspecified), 2.76% [at 42.5 µM]; to `C[N+](=O)[O-]`, -0.89%.
For `ClCC(Cl)Cl`, the “activity change, negative = cytotoxicity” value is -0.926%.
Consider `CC(=O)C(Cl)Cl`, for which the “activity change, negative = cytotoxicity” value was 1.19%.
The same measure, in the same setting: to `CC1=C(C(=O)O)N2C(=O)[C@@H](N)[C@H]2SC1` belongs 0.509% [at 19 µM].
The same measure, in the same setting: to `CCOc1nc(C(Cl)(Cl)Cl)ns1` belongs 4.36%; to `CC(C=O)Cc1ccc2c(c1)OCO2` (stereo unspecified), 9.97%.
For `CCCCOP(=O)(O)OCCCC`, the “activity change, negative = cytotoxicity” value is 4.64%.
In the case of `Cc1cccc(C#N)c1`, the “activity change, negative = cytotoxicity” value is 3.49%.
The same measure, in the same setting: to `O=[N+]([O-])c1cc(Cl)c(Cl)c(Cl)c1` belongs -11.2%.
On the same count and under the same terms, to `Nc1ccccc1Cl` belongs -1.73%; to `O=C1c2ccccc2C(=O)c2ccccc21`, 8.77% [at 19 µM].
On the same count and under the same terms, to `CNC(=O)Oc1c(C(C)(C)C)cc(C)cc1C(C)(C)C` belongs 8.99%.
With `N#CCBr`, the “activity change, negative = cytotoxicity” value is -4%.
The same measure, in the same setting: to `CCSC(=O)N(CC)C1CCCCC1` belongs 2.31%; to `CNC(=O)Oc1ccc(N(C)C)c(C)c1`, -0.855%.
As for `c1cc2c(c(N3CCNCC3)c1)OCCO2`, the “activity change, negative = cytotoxicity” value was 2.66% [at 42.5 µM].
Turning to `OC(Cn1cncn1)(c1ccc(F)cc1)c1ccccc1F` (stereo unspecified), the “activity change, negative = cytotoxicity” value was 1.11%.
Same read-out and setting: to `CC1=NNC(=O)N(/N=C/c2cccnc2)C1` belongs 5.46%; to `O=NN1CCN(N=O)CC1`, 3.66%; to `CNC(=O)O/N=C(\C)SC`, 0.246%.
In the case of `O=C(O)c1ccc2[nH]cc(CCCCN3CC=C(c4ccccc4)CC3)c2c1`, the “activity change, negative = cytotoxicity” value is -0.0157% [at 42.5 µM].
Same read-out and setting: to `N#CCNCC#N` belongs -0.451%.
Take `ClCCOCOCCCl`: the “activity change, negative = cytotoxicity” value is -1.39%.

The target in the next assay is Nuclear receptor subfamily 1 group I member 2 (Homo sapiens) (UniProt O75469). The assay is described as follows: Human pregnane X receptor (PXR) small molecule agonists, qHTS assay (AID 1346982). Note: nearly all actives have a fitted effect of over 35% in size. Note: potency is the fitted concentration of half-maximal effect. The settings on record: PXR-Luc HepG2, CYP3A4 luciferase reporter, 24 h; series mostly up to 92.4 µM; activation: at the top concentration. In a few lines: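 Tox21 qHTS; PXR-Luc HepG2; compounds pinned from DMSO; 24 hr, 37 C; ONE-Glo luciferase detection, 30 min room temperature.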
Nuclear receptor subfamily 1 group I member 2 (Homo sapiens), sequence (O75469 whole entry, looked up): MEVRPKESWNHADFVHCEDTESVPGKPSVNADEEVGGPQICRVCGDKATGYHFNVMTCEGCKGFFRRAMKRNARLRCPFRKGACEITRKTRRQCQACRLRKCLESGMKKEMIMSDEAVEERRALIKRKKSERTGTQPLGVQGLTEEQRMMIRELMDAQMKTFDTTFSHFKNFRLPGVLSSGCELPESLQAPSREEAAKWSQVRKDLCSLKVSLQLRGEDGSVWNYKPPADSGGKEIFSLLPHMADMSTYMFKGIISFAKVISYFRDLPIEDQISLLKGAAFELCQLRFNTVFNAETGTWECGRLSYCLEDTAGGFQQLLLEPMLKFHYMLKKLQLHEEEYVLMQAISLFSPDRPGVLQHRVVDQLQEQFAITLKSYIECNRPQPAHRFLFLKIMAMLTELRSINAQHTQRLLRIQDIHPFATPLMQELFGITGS
Turning to `CCOC(=O)N(C)C(=O)CSP(=S)(OCC)OCC`, the Potency was 30.6 µM (active).
Same read-out and setting: to `CCOP(=S)(Oc1cnc(C(C)(C)C)nc1)OC(C)C` (stereo unspecified) belongs 24.3 µM (active).
For the molecule `NC1=NC(=O)C(c2ccccc2)O1` (stereo unspecified), the “activation” value was -1.92% [at 42.5 µM].
Regarding `CCC(Cl)[N+](=O)[O-]` (stereo unspecified), the “activation” value was 21.5%.
Still for that read-out and setting: to `CCCSC(=O)Cl` belongs 2.98%.
Still for that read-out and setting: to `CCN(CC)C(C)C(=O)c1ccccc1` (stereo unspecified) belongs -11.3% [at 42.5 µM]; to `C[N+](=O)[O-]`, 12.9%; to `ClCC(Cl)Cl`, 4.32%.
For `CC(=O)C(Cl)Cl`, the “activation” value is 1.39%.
The same measure, in the same setting: to `CC1=C(C(=O)O)N2C(=O)[C@@H](N)[C@H]2SC1` belongs -3.97% [at 19 µM]; to `CCOc1nc(C(Cl)(Cl)Cl)ns1`, 9.19%.
For the molecule `ClC(Cl)C(Cl)Cl`, the Potency is 55 µM (active).
As for `CN1C[C@@H](NS(=O)(=O)N(C)C)C[C@@H]2c3cccc4c3c(cn4C)C[C@H]21`, the Potency is 23.7 µM (active).
For the molecule `CCCCOP(=O)(O)OCCCC`, the “activation” value is -25.9%.
Turning to `O=[N+]([O-])c1cc(Cl)c(Cl)c(Cl)c1`, the “activation” value is 17%.
The same measure, in the same setting: to `Nc1ccccc1Cl` belongs 1.38%; to `N#CCBr`, 15.1%; to `CCSC(=O)N(CC)C1CCCCC1`, -4.26%.
On the same count and under the same terms, to `c1cc2c(c(N3CCNCC3)c1)OCCO2` belongs -2.75% [at 42.5 µM].
The same measure, in the same setting: to `CC1=NNC(=O)N(/N=C/c2cccnc2)C1` belongs -1.78%.
On to `O=NN1CCN(N=O)CC1`, for which the “activation” value was 0.716%.
On the same count and under the same terms, to `CNC(=O)O/N=C(\C)SC` belongs -5.24%; to `O=C(O)c1ccc2[nH]cc(CCCCN3CC=C(c4ccccc4)CC3)c2c1`, -1.1% [at 42.5 µM]; to `CCC1(c2ccccc2)C(=O)NC(=O)NC1=O`, 23.4%.
Regarding `CN(C)CCc1ccc(O)cc1`, the “activation” value was -2.29% [at 42.5 µM].
